Assay results taken from PubChem BioAssay AID1159580 (chemical genetic matrix, 2015).
About 2,000 (36%) of roughly 5,500 compounds were called active. Not shown: some 18% with an inconclusive outcome. No stated cut-off is given here; in the data, active means normalized growth mostly below about 0.91 (no sharp cut-off); inconclusive means no clear call, values can overlap the other calls; inactive means mostly above about 0.92. The list shows a part of the results.

Experiment: chemical genetic growth profiling, strain panel (AID 1159580);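 further: tested at 20 µM; growth read once vehicle control cultures reached saturation at 30 °C; 1 = growth at the plate median or of vehicle wells; lower values mean less growth of the strain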
Conditions: S. cerevisiae deletion strains, growth OD

Measured: normalized growth

Cc1cccc(C(=O)NCN2CCN(c3ccccc3C#N)CC2)c1
inactive: locus YAL040C, strain CLN3, hits give low values 0.963 | locus YCL061C, strain MRC1 (second series), hits give low values 0.978 | locus YDR150W, strain NUM1, hits give low values 0.987 | locus YDR363W, strain ESC2, hits give low values 0.975 | locus YER002W, strain NOP16, hits give low values 0.974 | locus YGR229C, strain SMI1, hits give low values 0.942 | locus YJR075W, strain HOC1, hits give low values 0.978 | locus YMR307W, strain GAS1, hits give low values 1.01 | locus YNL175C, strain NOP13, hits give low values 0.979 | locus YNL197C, strain WHI3, hits give low values 0.976 | locus YNL224C, strain SQS1, hits give low values 0.993 | locus YOR083W, strain WHI5 (second series), hits give low values 0.982 | locus YPL241C, strain CIN2, hits give low values 0.982

FC(F)(F)c1cccc(NC(=S)Nc2csc(C(F)(F)F)c2-c2ccccc2)c1
active: locus YHR030C, strain SLT2, hits give low values 0.848
inactive: locus YAR019C, strain CDC15, hits give low values 0.968 | locus YBL105C, strain PKC1, hits give low values 0.998 | locus YBR135W, strain CKS1, hits give low values 0.995 | locus YBR136W, strain MEC1, hits give low values 0.97 | locus YBR160W, strain CDC28, hits give low values 0.988 | locus YDL017W, strain CDC7, hits give low values 0.998 | locus YDL028C, strain MPS1, hits give low values 0.992 | locus YDL101C, strain DUN1, hits give low values 0.983 | locus YDL108W, strain KIN28, hits give low values 0.993 | locus YDL132W, strain cdc53, hits give low values 0.98 | locus YDL214C, strain PRR2, hits give low values 0.944 | locus YDR052C, strain DBF4, hits give low values 0.987 | locus YDR054C, strain cdc34, hits give low values 0.97 | locus YDR226W, strain ADK1, hits give low values 0.988 | locus YDR477W, strain SNF1, hits give low values 0.991 | locus YER123W, strain YCK3, hits give low values 0.991 | locus YER133W, strain GLC7, hits give low values 0.964 | locus YFL009W, strain cdc4, hits give low values 0.977 | locus YFL029C, strain CAK1, hits give low values 0.954 | locus YFR003C, strain YPI1, hits give low values 0.997 | locus YFR019W, strain FAB1, hits give low values 0.984 | locus YFR028C, strain CDC14, hits give low values 0.976 | locus YGR040W, strain KSS1, hits give low values 0.981 | locus YGR052W, strain FMP48, hits give low values 1.03 | locus YGR092W, strain DBF2, hits give low values 0.951 | locus YHR079C, strain IRE1, hits give low values 0.958 | locus YHR082C, strain KSP1, hits give low values 1 | locus YHR205W, strain SCH9, hits give low values 0.973 | locus YIL147C, strain SLN1, hits give low values 0.984 | locus YJL095W, strain BCK1, hits give low values 0.959 | locus YJL128C, strain PBS2, hits give low values 0.973 | locus YJL157C, strain FAR1, hits give low values 0.964 | locus YJR016C, strain ILV3, hits give low values 0.984 | locus YJR066W, strain TOR1 (second series), hits give low values 0.934 | locus YJR066W, strain TOR1, hits give low values 0.983 | locus YKL048C, strain ELM1, hits give low values 0.997 | locus YKL067W, strain YNK1, hits give low values 0.963 | locus YKL101W, strain HSL1, hits give low values 0.952 | locus YKL193C, strain SDS22, hits give low values 0.985 | locus YKL203C, strain TOR2, hits give low values 1.03 | locus YLR113W, strain HOG1, hits give low values 0.892 | locus YLR133W, strain CKI1, hits give low values 0.96 | locus YLR403W, strain SFP1, hits give low values 0.989 | locus YML070W, strain DAK1, hits give low values 0.965 | locus YMR001C, strain CDC5, hits give low values 0.993 | locus YMR205C, strain PFK2 (second series), hits give low values 0.96 | locus YMR277W, strain FCP1, hits give low values 0.987 | locus YNL006W, strain LST8, hits give low values 0.988 | locus YNL020C, strain ARK1, hits give low values 0.964 | locus YNL161W, strain CBK1, hits give low values 0.988 | locus YNL183C, strain NPR1, hits give low values 0.976 | locus YNL207W, strain RIO2, hits give low values 0.973 | locus YNL222W, strain SSU72, hits give low values 0.991 | locus YNL307C, strain MCK1 (second series), hits give low values 0.938 | locus YOL078W, strain AVO1, hits give low values 0.986 | locus YOL136C, strain PFK27, hits give low values 0.953 | locus YOR061W, strain CKA2, hits give low values 0.945 | locus YOR119C, strain RIO1, hits give low values 0.978 | locus YOR231W, strain MKK1, hits give low values 0.957 | locus YOR329C, strain SCD5, hits give low values 0.991 | locus YPL031C, strain PHO85, hits give low values 0.976 | locus YPL153C, strain RAD53, hits give low values 0.976 | locus YPL204W, strain HRR25, hits give low values 0.955 | locus YPL209C, strain IPL1, hits give low values 0.997 | locus YPL256C, strain CLN2, hits give low values 0.934 | locus YPR025C, strain CCL1, hits give low values 0.992 | locus YPR106W, strain ISR1, hits give low values 0.984 | locus YPR111W, strain DBF20, hits give low values 0.981 | strain NNK1, hits give low values 0.991 | strain TSCII, hits give low values 0.968
